# Screening results as filed in PubChem.
# The full list was thinned out, with hits kept by preference.
# IDE exosite inh – displaces the probe from the exo-site of human IDE; z-score at 20 µM; AID 1259349; 6.3% of 17,000 active; purified IDE, FL-6b probe fluorescence polarization; hits give low values;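 active = z-score of -3 or lower, meaning strong loss of probe binding signal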;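 also: His-tagged human IDE residues 42-1019 made in E. coli with 30 nM FL-6b probe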
# Target sequence (P14735 42-1019 limits assumed): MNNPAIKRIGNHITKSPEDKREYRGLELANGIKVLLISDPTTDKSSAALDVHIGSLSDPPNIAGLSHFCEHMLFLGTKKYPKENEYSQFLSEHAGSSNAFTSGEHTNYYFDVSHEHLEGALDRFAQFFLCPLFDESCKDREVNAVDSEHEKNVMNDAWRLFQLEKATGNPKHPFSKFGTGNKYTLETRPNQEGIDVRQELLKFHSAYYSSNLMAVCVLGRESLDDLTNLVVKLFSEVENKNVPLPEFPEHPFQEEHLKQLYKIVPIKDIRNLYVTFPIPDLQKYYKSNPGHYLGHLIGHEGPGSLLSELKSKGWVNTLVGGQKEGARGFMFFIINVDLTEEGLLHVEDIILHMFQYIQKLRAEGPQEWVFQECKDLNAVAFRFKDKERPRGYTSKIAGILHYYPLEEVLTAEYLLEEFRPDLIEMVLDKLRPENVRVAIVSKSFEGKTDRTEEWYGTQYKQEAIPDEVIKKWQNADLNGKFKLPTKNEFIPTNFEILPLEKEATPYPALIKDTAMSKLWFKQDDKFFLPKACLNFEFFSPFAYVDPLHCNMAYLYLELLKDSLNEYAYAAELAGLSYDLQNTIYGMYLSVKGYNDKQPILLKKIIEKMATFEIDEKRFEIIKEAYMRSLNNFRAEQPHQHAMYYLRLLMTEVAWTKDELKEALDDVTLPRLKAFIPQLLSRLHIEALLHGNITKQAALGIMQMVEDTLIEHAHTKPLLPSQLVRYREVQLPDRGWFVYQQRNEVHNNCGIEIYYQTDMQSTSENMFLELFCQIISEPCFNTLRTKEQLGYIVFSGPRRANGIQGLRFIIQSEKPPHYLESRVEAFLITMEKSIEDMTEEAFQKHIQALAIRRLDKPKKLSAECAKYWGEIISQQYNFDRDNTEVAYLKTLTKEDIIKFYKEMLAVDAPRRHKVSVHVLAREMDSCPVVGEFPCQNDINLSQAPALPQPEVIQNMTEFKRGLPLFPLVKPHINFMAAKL
# Starred values were filed as active, the others as inactive.
SMILES,IDE exosite inh
N#C[C@@H]1[C@@H](c2ccc(-c3ccccc3)cc2)[C@H](CO)N1C(=O)Cc1ccccc1,3.89
OC[C@@H]1[C@H](c2ccc(/C=C/c3ccccc3)cc2)[C@H]2CN(Cc3cccnc3)CCCCN12,-5.37*
O=C(c1ccccc1F)N1CC(=O)N2[C@@H](CO)[C@H](c3ccc(C#Cc4ccccc4)cc3)[C@@H]2C1,-3.51*
OC[C@H]1[C@H](c2ccc(-c3ccccc3F)cc2)[C@@H]2CN(Cc3ccncc3)CCCCN12,3.48
CO[C@@H]1CC[C@H]2CCOc3c(C#N)cccc3C(=O)N(C)CC3(CCCCC3)CC(=O)N(C)C[C@H]1O2,-0.142
C/C=C/c1ccc([C@@H]2[C@@H](CO)N3C(=O)CN(C(=O)c4ccncc4)C[C@@H]23)cc1,1.06
COc1ccccc1-c1ccc([C@@H]2[C@@H](CO)N3CCCCN(C(=O)c4cccnc4)C[C@H]23)cc1,0.0789
N#C[C@@H]1N[C@@H](CO)[C@@H]1c1ccccc1,2.27
CN(C)C(=O)c1ccc(-c2ccc([C@H]3[C@H](CO)N4CCCCN(Cc5cncnc5)C[C@@H]34)cc2)cc1,3.11
O=C(C[C@@H]1C=C[C@H](NC(=O)c2cnccn2)[C@H](CO)O1)NCc1ccccc1F,4.04
COc1ccccc1-c1ccc([C@H]2[C@@H](CO)N(C(=O)NC(C)C)[C@H]2C#N)cc1,-16.3*
CC(C)NC(=O)N1CCCCN2[C@H](CO)[C@@H](c3ccc(C#Cc4ccccc4)cc3)[C@H]2C1,-9.21*
C[C@@H]1CN([C@@H](C)CO)C(=O)CCCn2nncc2CO[C@@H]1CN(C)Cc1ccc2cccnc2c1,0.0466
CC(C)CC#Cc1ccc([C@@H]2[C@@H](CO)N3C(=O)CN(C(=O)c4cccc(F)c4)C[C@@H]23)cc1,0.274
CCCC#Cc1ccc([C@H]2[C@@H](CO)N3CCCCN(S(C)(=O)=O)C[C@H]23)cc1,0.741
O=C(CN1CCOCC1)N1CCCCN2[C@H](C1)[C@H](c1ccc(C#Cc3ccccc3)cc1)[C@@H]2CO,-13.1*
COC(=O)C[C@H]1C[C@@H]2c3cc(N)ccc3O[C@@H]2[C@H](CO)O1,-0.331
O=C(C[C@H]1C[C@H]2c3cc(NC(=O)C4CCOCC4)ccc3O[C@H]2[C@H](CO)O1)NCc1cccnc1,0.542
O=C(Nc1ccccc1)N1CCCCN2[C@H](CO)[C@@H](c3ccc(C#Cc4ccccc4)cc3)[C@@H]2C1,-0.699
COCC(=O)N(C[C@@H]1N[C@@H](CO)[C@H]1c1ccc(-c2ccccc2)cc1)C(C)C,0.763
COCCNC(=O)C[C@@H]1CC[C@@H]2[C@@H](COc3ccc(NC(=O)Nc4cccc(F)c4)cc3C(=O)N2C)O1,-0.828
O=C(Nc1ccc(C(F)(F)F)cc1)N[C@@H]1C=C[C@@H](CC(=O)N2CCCCC2)O[C@@H]1CO,-0.0206
N#C[C@H]1[C@@H](c2ccc(C#CC3CCCCC3)cc2)[C@@H](CO)N1S(=O)(=O)Cc1ccccc1,3.89
CC(C)C#Cc1ccc([C@H]2[C@H]3CN(C(=O)NC(C)C)CCCCN3[C@H]2CO)cc1,-0.262
CN(C)C(=O)c1cccc(-c2ccccc2[C@H]2[C@@H](C#N)N(C(=O)C3CC3)[C@@H]2CO)c1,-0.921
SMILES,IDE exosite inh
CC(C)NC(=O)N1CCCCN2[C@H](C1)[C@@H](c1ccc(C#C[C@@H](C)O)cc1)[C@@H]2CO,0.853
CN1[C@@H]2c3ccc(-c4ccc(F)cc4)c(=O)n3C[C@@H]2[C@@H](CO)[C@@H]1C(=O)NCc1ccccn1,-0.193
COCC#Cc1ccc([C@H]2[C@H]3CN(Cc4cncnc4)CCCCN3[C@H]2CO)cc1,1.33
CC(C)C#Cc1ccc([C@@H]2[C@H](CO)N3CCCCN(C(=O)NC(C)C)C[C@@H]23)cc1,-0.179
O=C(NC[C@H]1[C@@H](c2ccccc2)[C@H](CO)N1C(=O)C1CCC1)NC1CCCC1,1.32
O=C(NCC[C@H]1CC[C@H](NS(=O)(=O)Cc2ccccc2)[C@@H](CO)O1)C1CCCCC1,-0.509
O=C(CN1CCOCC1)N1CC2(C1)[C@@H](c1ccccc1)[C@H](CO)N2Cc1cccc(F)c1,-0.887
CC(=O)N1CCCCN2[C@H](C1)[C@@H](c1ccc(Br)cc1)[C@@H]2CO,2.82
Cc1ccc(-c2ccccc2[C@@H]2[C@H](C#N)N(C(=O)c3cccc(F)c3)[C@H]2CO)cc1,0.434
COc1cccc(S(=O)(=O)N2CCCCN3[C@@H](CO)[C@@H](c4ccc(-c5cncnc5)cc4)[C@@H]3C2)c1,-0.237
O=C(Nc1ccc(F)cc1)N1CC(=O)N2[C@H](CO)[C@@H](c3ccc(-c4ccccc4)cc3)[C@@H]2C1,-4.78*
COc1ccccc1-c1ccc([C@H]2[C@H]3CN(S(=O)(=O)c4cn(C)cn4)CCCCN3[C@H]2CO)cc1,0.557
O=C(C1CCOCC1)N1[C@@H](CO)[C@@H](c2ccccc2)C12CN(Cc1cccc(Cl)c1)C2,1.43
Cc1cccc(-c2ccc([C@H]3[C@H](CO)N4C(=O)CN(C(=O)Cc5ccccn5)C[C@@H]34)cc2)c1,-6.93*
CCS(=O)(=O)Nc1ccc2c(c1)C(=O)N(C)[C@H]1CC[C@H](CC(=O)NCc3ccc(OC)cc3)O[C@@H]1CO2,0.268
O=C(c1ccncc1)N1CC(=O)N2[C@@H](CO)[C@H](c3ccc(-c4cccnc4)cc3)[C@@H]2C1,1.17
COCC(=O)N1CCCCN2[C@H](CO)[C@@H](c3ccc(-c4cccc(C)c4)cc3)[C@@H]2C1,-5.29*
O=C(C1CC1)N1CC(=O)N2[C@@H](CO)[C@@H](c3ccc(-c4ccccc4F)cc3)[C@@H]2C1,-8.4*
COc1ccc(-c2ccc3n(c2=O)C[C@H]2[C@H](CO)[C@@H](C(=O)N(C)C)[C@@H]3N2Cc2cncnc2)cc1,1.01
CCC(=O)N1CC(=O)N2[C@@H](CO)[C@@H](c3ccc(C#CC(C)C)cc3)[C@@H]2C1,0.669
CCCC#Cc1ccc([C@@H]2[C@@H](CO)N3CCCCN(Cc4ccncc4)C[C@@H]23)cc1,3.59
O=S(=O)(c1ccccc1)N1CCCCN2[C@@H](CO)[C@@H](c3ccc(C#Cc4ccccn4)cc3)[C@@H]2C1,-1.01
COc1ccccc1-c1ccc([C@H]2[C@H](CO)N3CCCCN(Cc4ccncc4)C[C@@H]23)cc1,-8.05*
CCC(=O)N1CCCCN2[C@@H](CO)[C@H](c3ccc(C#CCOC)cc3)[C@@H]2C1,2.79
CCCC#Cc1ccc([C@@H]2[C@H](C#N)N(C(=O)C3CCC3)[C@H]2CO)cc1,1.92
SMILES,IDE exosite inh
CCC(=O)N1CCCCN2[C@H](CO)[C@@H](c3ccc(C#CCOC)cc3)[C@H]2C1,2.83
O=C(C1CC1)N1CC(=O)N2[C@H](C1)[C@@H](c1ccc(C#CCc3ccccc3)cc1)[C@@H]2CO,-0.965
CS(=O)(=O)N1[C@@H](C#N)[C@@H](c2ccc(C#Cc3cccc(F)c3)cc2)[C@@H]1CO,-1.78
CCS(=O)(=O)NCC[C@H]1CC[C@@H](NS(=O)(=O)c2ccccc2C)[C@H](CO)O1,0.44
O=C(c1ccccc1)N1CC(=O)N2[C@H](CO)[C@H](c3ccc(/C=C/c4ccccc4)cc3)[C@H]2C1,-8.37*
O=C(c1cccnc1)N1CC(=O)N2[C@H](CO)[C@@H](c3ccc(/C=C/c4ccccc4)cc3)[C@@H]2C1,-4.33*
COCC#Cc1ccc([C@H]2[C@@H](CO)N3CCCCN(S(=O)(=O)c4ccc(OC)cc4)C[C@@H]23)cc1,4.8
